A selection: hits, their analogues and other compounds. The true share with any hit is near 4.5%.
aSyn UTR inh: MLPCN primary screen, SNCA 5' untranslated region. inhibition, % (tested at 7.5 µM). alpha-synuclein 5'UTR reporter, inhibitor activity. 300,000 compounds, 0.82% hits; in the data active means inhibition above about 60%;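 further: H4 neuroglioblastoma cells stably carrying SNCA 5'UTR luciferase fusion; 0% = DMSO wells and 100% = positive control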
Jurkat NFkB inh: inhibitors of the PMA/ionomycin-induced NF-kB reporter in Jurkat cells; AID 435003; PMA/ionomycin-induced NF-kB luciferase reporter, luminescence; inhibition, % at 4 µM; 330,000 compounds, 0.53% hits; in the data active means inhibition above about 50%
CSC inhib: cancer stem cell inhibition; cancer stem cell-like cells viability, luminescence; 300,000 compounds, 1.1% hits; inhibition, % at 7.5 µM; AID 2717; in the data active means inhibition above about 75%; tested in HMLE shEcad cells
Gli-Sufu block: Gli-Sufu pathway antagonism. Sufu-KO-LIGHT fibroblasts, Gli luciferase reporter luminescence. inhibition, % at 5 µM. AID 588413. 340,000 compounds, 0.74% hits;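 active means inhibition above about 55%, limit read from the data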;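 further: 0% = DMSO-treated cells and 100% = wells with medium but no cells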
697 NFkB inh: inhibitors of the PMA/ionomycin-induced NF-kB reporter in 697 B cells. 697 B-cell NF-kB luciferase reporter, 16 h. inhibition, % at 4 µM. 330,000 compounds, 0.33% hits. AID 435022; in the data active means inhibition above about 35%
Mdm2 MdmX PPI: disrupts the human Mdm2-MdmX interaction. O15151+Q00987. SaOS-2 split-luciferase Mdm2/MdmX complementation, luminescence. inhibition, % at 8 µM. 330,000 compounds, 3% hits. AID 485346;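 active means inhibition of at least 50% at 8 µM in the primary screen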
Mdm2-MdmX conf: confirmation of human Mdm2/MdmX interaction inhibitors; shares compounds with Mdm2 MdmX PPI; Mdm2-MdmX binding, luminescent assay; inhibition, % at 8 µM; 10,000 compounds, 55% hits; in the data active means inhibition above about 40%
FLuc counter: counter-screen for Mdm2/MdmX inhibitors: full-length luciferase; inhibition, % at 8 µM; 6,200 compounds, 77% hits; AID 504607; shares compounds with Mdm2 MdmX PPI; SaOS-2 full-length luciferase counterscreen, luminescence;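 active means mean inhibition at 8 µM reaching about 37%, which flags the compound as non-specific, limit read from the data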;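 further: p53-null SaOS-2 cells with luciferase driven by a doxycycline-inducible promoter; compound on cells about two nights before reading with doxycycline added after day one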
An asterisk follows results filed as active.

`O=C(NCC1CCCO1)c1c(O)c2cccc3c2n(c1=O)CC3` (stereo not drawn) gave aSyn UTR inh -26.2, Jurkat NFkB inh -9.2, CSC inhib 4.3, Gli-Sufu block -5.7, 697 NFkB inh -5.3, Mdm2 MdmX PPI 69.2*, Mdm2-MdmX conf 69.2* and FLuc counter 54.8*.
For CC(Oc1ccccc1)C(=O)Nc1ccc(NC(=O)c2ccccc2)cc1 (stereo not drawn) the results were aSyn UTR inh 37.3, Jurkat NFkB inh 5.5, CSC inhib 1.0, Gli-Sufu block 0.6, 697 NFkB inh -8.4, Mdm2 MdmX PPI 66.4*, Mdm2-MdmX conf 37.3 and FLuc counter 52.1*.
`COc1ccccc1C(=O)NCCN1CCN(c2ccccc2)CC1` gave aSyn UTR inh -2.3, Jurkat NFkB inh 9.2, CSC inhib -5.9, Gli-Sufu block 10.2, 697 NFkB inh 6.4 and Mdm2 MdmX PPI 7.7.
O=C(NCC1CCCO1)c1c(O)c2cccc3c2n(c1=O)CCC3 (stereo not drawn) was read as aSyn UTR inh -18.1, Jurkat NFkB inh 8.1, CSC inhib 20.2, Gli-Sufu block 2.2, 697 NFkB inh 5.9, Mdm2 MdmX PPI 84.2*, Mdm2-MdmX conf 58.2* and FLuc counter 45.5*.
Cc1ccc2c(C)nc(Nc3nc(CSc4nc5ccccc5[nH]4)cc(=O)[nH]3)nc2c1 was read as aSyn UTR inh inconclusive, Jurkat NFkB inh 36.7, CSC inhib 61.3, Gli-Sufu block 22.6, 697 NFkB inh -27.6, Mdm2 MdmX PPI 59.4*, Mdm2-MdmX conf 57.9* and FLuc counter 32.5.
O=C1NC[C@H](c2ccccc2)OC(=O)[C@H](Cc2ccc(F)cc2)C/C=C\C[C@@H]1CC(=O)N(CCO)Cc1ccccc1 was read as Jurkat NFkB inh -5.5, CSC inhib -9.8, Gli-Sufu block 0.6, 697 NFkB inh 2.9 and Mdm2 MdmX PPI 16.1.
O=C(CSc1ccc(Br)cc1)NCC(c1ccco1)N1CCCCC1 (stereo not drawn) was read as aSyn UTR inh 6.5, Jurkat NFkB inh -13.4, CSC inhib -4.3, Gli-Sufu block 15.4, 697 NFkB inh -16.9 and Mdm2 MdmX PPI 18.8.
CCOC(=O)N1CCN(Cc2cc(Cl)c3cccnc3c2O)CC1 was read as aSyn UTR inh 44.2, Jurkat NFkB inh 36.5, CSC inhib 19.0, Gli-Sufu block 73.2*, 697 NFkB inh -16.8, Mdm2 MdmX PPI 63.6*, Mdm2-MdmX conf 51.5* and FLuc counter 37.8*.
`CS(=O)(=O)c1ccc(C(=O)OCC(=O)Nc2cccnc2Cl)cc1[N+](=O)[O-]` gave Jurkat NFkB inh 7.0, CSC inhib 71.4, Gli-Sufu block 8.4, 697 NFkB inh 6.7 and Mdm2 MdmX PPI 37.7.
Screening Cn1c(C(=O)NCC2CCCO2)cc2oc3ccccc3c21 (stereo not drawn) returned aSyn UTR inh -187.9, Jurkat NFkB inh -97.2, CSC inhib -1.8, Gli-Sufu block -98.3, 697 NFkB inh -128.9 and Mdm2 MdmX PPI -102.9.
Cc1cc(C(=O)OC(C(=O)Nc2ccc(C)c(Cl)c2)c2ccccc2)c(C)o1 (stereo not drawn) was read as aSyn UTR inh -68.1, CSC inhib 54.3 and Gli-Sufu block 8.2.
For CCCCn1c(=O)[nH]c(=O)c2c1nc(-c1ccc(-c3ccccc3Br)o1)n2CCOC the results were aSyn UTR inh 4.7, Jurkat NFkB inh -7.6, CSC inhib 6.1, Gli-Sufu block 22.1, 697 NFkB inh -8.8, Mdm2 MdmX PPI 53.1* and Mdm2-MdmX conf 5.7.
`O=C1CCC([N+](=O)[O-])C(c2ccccc2C(F)(F)F)N1` (stereo not drawn) gave aSyn UTR inh -27.8, Jurkat NFkB inh 10.7, CSC inhib -5.9, Gli-Sufu block -1.2, 697 NFkB inh 6.4 and Mdm2 MdmX PPI 16.7.
Screening O=S(=O)(CCNCCc1ccccc1)NCc1ccccc1 returned Gli-Sufu block -9.0.
For O=C(CN1C(=O)CCC1=O)Nc1nc(-c2ccc(Oc3ccccc3)cc2)cs1 the results were aSyn UTR inh -18.3, Jurkat NFkB inh -3.9, CSC inhib -1.5, Gli-Sufu block -1.0, 697 NFkB inh 4.0 and Mdm2 MdmX PPI 11.0.
Screening Cc1ccc(N(CC(=O)Nc2cc(Cl)ccc2Oc2ccccc2)S(C)(=O)=O)cc1C returned aSyn UTR inh 24.4, Jurkat NFkB inh -9.0, CSC inhib 10.8, Gli-Sufu block 0.2, 697 NFkB inh 10.2, Mdm2 MdmX PPI 52.2* and Mdm2-MdmX conf 2.0.
Cc1ccc(C(=O)N(C)CC(=O)Nc2ccc(Cl)c(C(F)(F)F)c2)cc1S(=O)(=O)N1CCCCC1 was read as Jurkat NFkB inh 0.5, Gli-Sufu block 4.7, 697 NFkB inh -31.7 and Mdm2 MdmX PPI 46.3.
